Reference: article PMC4242493, “Sequence specificity incompletely defines the genome-wide occupancy of Myc”
In all, about 33,000 sequences were measured (“normalized occupancy”: median about 0.075, highest 2% from about 0.095 on). The full list was thinned out, with the highest values kept by preference.

The sequences below were run against MaxL homodimer (Homo sapiens, UniProt P61244 1-160) (assay: universal protein-binding microarray (PBM); PBS-based mixture, 10 nM His-tagged protein dimer, 2% milk, 200 ng/uL BSA, 50 ng/uL salmon testes DNA, 0.02% TX-100; detection with Alexa 488 anti-His antibody;; high values mean tight binding). Settings: protein: recombinant; tags: C-terminal His-tag (pET21a); chain copies: 2; dsDNA, one strand shown.
Sequence of MaxL homodimer (P61244 whole entry): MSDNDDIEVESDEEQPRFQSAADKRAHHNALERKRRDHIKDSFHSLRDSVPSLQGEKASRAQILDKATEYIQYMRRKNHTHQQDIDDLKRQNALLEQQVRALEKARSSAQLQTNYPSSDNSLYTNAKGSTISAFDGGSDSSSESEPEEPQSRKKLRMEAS
Summary of the method: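 A His-tagged protein dimer at 10 nM was incubated on Agilent 4 x 44 K arrays of the 'all 10-mer' universal design, then labelled with 10 ng/μL fluorophore-conjugated anti-His antibody and scanned on a GenePix 4400A. A fluorescence intensity was assigned to each 8-mer. Binding occupancy is each such intensity normalised to that of the highest-ranked one.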
CCCTAATA was tested, and the binding signal was 0.0744 normalized occupancy.
CCGCCACC gave a binding signal of 0.0762 normalized occupancy.
For ACAATGAA, the binding signal was 0.0787 normalized occupancy.
Work on CATATGGG yielded a binding signal of 0.103 normalized occupancy.
AGTATGTG gave a binding signal of 0.081 normalized occupancy.
CTATGGGA was tested, and the binding signal was 0.0764 normalized occupancy.
TCTCGAAA gave a binding signal of 0.0729 normalized occupancy.
AGCATGGC gave a binding signal of 0.102 normalized occupancy.
ATGATGTG showed a binding signal of 0.088 normalized occupancy.
With ATCCACAG the binding signal was 0.078 normalized occupancy.
AGCATGTC showed a binding signal of 0.1 normalized occupancy.
Work on CCATGCTA yielded a binding signal of 0.0945 normalized occupancy.
With ATGGGAGC the binding signal was 0.0768 normalized occupancy.
CCAACAAG gave a binding signal of 0.0776 normalized occupancy.
ATGCATAG gave a binding signal of 0.0814 normalized occupancy.
Work on AACTCATC yielded a binding signal of 0.0815 normalized occupancy.
GCCATGCA showed a binding signal of 0.0904 normalized occupancy.
AATGTGCA showed a binding signal of 0.0888 normalized occupancy.
In the case of CCCCCCCA, the binding signal is reported as 0.0901 normalized occupancy.
Sequence AGAGCATA has a binding signal of 0.0815 normalized occupancy.
ACACTGAC showed a binding signal of 0.0742 normalized occupancy.
For ACTGCTTC, the binding signal was 0.0747 normalized occupancy.
ACAGCATA showed a binding signal of 0.0896 normalized occupancy.
ATATGCAC showed a binding signal of 0.092 normalized occupancy.
Work on AGTATGTC yielded a binding signal of 0.0803 normalized occupancy.
CTGCATTC was tested, and the binding signal was 0.0735 normalized occupancy.
Work on TACGAACA yielded a binding signal of 0.0754 normalized occupancy.
Sequence AAATAAAA has a binding signal of 0.079 normalized occupancy.
CACTTTGA gave a binding signal of 0.0776 normalized occupancy.
With ACCAAGCA the binding signal was 0.081 normalized occupancy.
AGAGTCGC was tested, and the binding signal was 0.0764 normalized occupancy.
CAGTAATA was tested, and the binding signal was 0.0775 normalized occupancy.
CCCACGGC gave a binding signal of 0.0782 normalized occupancy.
GACATTTA was tested, and the binding signal was 0.0853 normalized occupancy.
CTATTTTC showed a binding signal of 0.0775 normalized occupancy.
Work on CCACGTGC yielded a binding signal of 0.814 normalized occupancy.
ACCTCATG was tested, and the binding signal was 0.113 normalized occupancy.
ACGTGTAC gave a binding signal of 0.0984 normalized occupancy.
With CTATGCCA the binding signal was 0.0777 normalized occupancy.
CCCATGCG gave a binding signal of 0.138 normalized occupancy.
CCACGGGA gave a binding signal of 0.0794 normalized occupancy.
AAATGACC gave a binding signal of 0.0764 normalized occupancy.
GCGTGTCA gave a binding signal of 0.0867 normalized occupancy.
In the case of CCGTGTAC, the binding signal is reported as 0.0796 normalized occupancy.
ACCGCGTG gave a binding signal of 0.182 normalized occupancy.
With GATGTGAA the binding signal was 0.0819 normalized occupancy.
In the case of GGTACCCA, the binding signal is reported as 0.0727 normalized occupancy.
ACATGAGG showed a binding signal of 0.108 normalized occupancy.
For GCGTGGTA, the binding signal was 0.111 normalized occupancy.
Sequence AAGCATCT has a binding signal of 0.0778 normalized occupancy.
With CCCCAAAA the binding signal was 0.0734 normalized occupancy.
Work on AGTGCACG yielded a binding signal of 0.0853 normalized occupancy.
With AACCACAT the binding signal was 0.0973 normalized occupancy.
Sequence GGCGTTCA has a binding signal of 0.0718 normalized occupancy.
In the case of CCGTGATA, the binding signal is reported as 0.0782 normalized occupancy.
CACCCATC showed a binding signal of 0.0827 normalized occupancy.
Work on ATAGCGTC yielded a binding signal of 0.0734 normalized occupancy.
For AAGCAGTA, the binding signal was 0.0725 normalized occupancy.
With CGAGATGC the binding signal was 0.078 normalized occupancy.
With GTGTGAGA the binding signal was 0.0806 normalized occupancy.
GCACGTGA was tested, and the binding signal was 0.36 normalized occupancy.
Sequence CCTTCCCA has a binding signal of 0.0748 normalized occupancy.
CGCGTTGC showed a binding signal of 0.0781 normalized occupancy.
CCGCATTC gave a binding signal of 0.072 normalized occupancy.
CCATGCAA showed a binding signal of 0.0895 normalized occupancy.
For GTCGCGCA, the binding signal was 0.0729 normalized occupancy.
AGGCGCGC gave a binding signal of 0.0762 normalized occupancy.
ACGTGCTA gave a binding signal of 0.109 normalized occupancy.
CCGCCCTA showed a binding signal of 0.0723 normalized occupancy.
Sequence ACCGTGGC has a binding signal of 0.0752 normalized occupancy.
Sequence GATGCGTA has a binding signal of 0.0807 normalized occupancy.
Work on ACGTCGTC yielded a binding signal of 0.0822 normalized occupancy.
CCCGTGTA gave a binding signal of 0.0861 normalized occupancy.
Work on ACTTTGTG yielded a binding signal of 0.0718 normalized occupancy.
With AATCACCT the binding signal was 0.0853 normalized occupancy.
Sequence CGTGACCC has a binding signal of 0.0843 normalized occupancy.
In the case of AACGAGTA, the binding signal is reported as 0.077 normalized occupancy.
In the case of AGGTGGTG, the binding signal is reported as 0.0873 normalized occupancy.
GCTAAATA was tested, and the binding signal was 0.079 normalized occupancy.
For ACTTTAGG, the binding signal was 0.073 normalized occupancy.
Sequence ATGTGTTG has a binding signal of 0.0905 normalized occupancy.
Work on ACTAAGTC yielded a binding signal of 0.0734 normalized occupancy.
In the case of CACGCGTA, the binding signal is reported as 0.121 normalized occupancy.
ACACGTTC showed a binding signal of 0.102 normalized occupancy.
For ACTTTTAT, the binding signal was 0.0748 normalized occupancy.
Sequence TGATGGCA has a binding signal of 0.08 normalized occupancy.
For CACGCAAG, the binding signal was 0.0838 normalized occupancy.
ACATGTAA was tested, and the binding signal was 0.0953 normalized occupancy.
GAAATTTA showed a binding signal of 0.0725 normalized occupancy.
AGTACTAA gave a binding signal of 0.0769 normalized occupancy.
ATATGCCA gave a binding signal of 0.0822 normalized occupancy.
CCGCTAAG gave a binding signal of 0.0719 normalized occupancy.
ACATAAGA showed a binding signal of 0.0789 normalized occupancy.
CATGTGGA was tested, and the binding signal was 0.157 normalized occupancy.
CACGTAAG gave a binding signal of 0.0796 normalized occupancy.
